MITF TRPM1 HTS = MITF TRPM1 promoter activation in melanoma cells; SK-MEL-5 TRPM1-promoter luciferase, 24 h; % of positive control, neutral wells = 0; activation, % at 12.5 µM; hit rate 0.75% among 300,000;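 active means mean activation of at least 80% with every replicate also reaching 80%; inconclusive means mean reaches 80% but some replicate falls short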;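 further: 0% = neutral control wells and 100% = parthenolide positive control wells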
miR122 inh = miR-122 inhibition in Huh7 cells. hit rate 0.3% among 340,000. Huh7 miR-122 Renilla luciferase sensor, 48 h; neutral wells = 0, positive control = 100. activation (reporter increase), % at 12.5 µM;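 active means mean replicate activation score at least 90 and every replicate individually at or above 90; inconclusive means only one of the two criteria met; inactive means neither criterion met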;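 further: higher luciferase means less miR-122 activity so hits act as miR-122 inhibitors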
esBAF inh = SWI/SNF esBAF complex inhibition | mouse ES cells, Bmi1-luciferase knock-in reporter, 24 h; 100% = twice the neutral-well signal | reporter increase, % at 12.5 µM | hit rate 2% among 350,000 | AID 602393; in the data active means activation above about 40%; inconclusive means no clear call, values can overlap the other calls;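 further: 0% = median of the plate's neutral control wells and 100% = double that signal; a rise in the Bmi1 reporter signal indicates esBAF inhibition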
Wnt bcat act = Wnt/beta-catenin pathway activation; AID 743398; hit rate 1.2% among 300,000; Wnt/beta-catenin reporter cell assay, activator, plate reader; activation, % at 9.35 µM; in the data active means activation above about 30%, passing the limit was not always enough; inconclusive means no clear call, values can overlap the other calls;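 further: 0% = neutral control wells and 100% = positive control wells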
HIV Env fusion = inhibitors of HIV Env-mediated cell fusion | hit rate 1.1% among 360,000 | AID 651610 | HeLa-JRFL Env/CEM21 cell fusion, luciferase | inhibition, % at 12.3 µM;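 active means mean replicate inhibition score of at least 50 and every replicate individually at or above 50; inconclusive means only one of the two criteria met; inactive means mean below 50 and not all replicates reaching 50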;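 further: 0% = plate neutral controls and 100% = maraviroc near 300 nM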
* hit, by the source's call; i = inactive; ? = inconclusive; / = no result given; [ ] = remark or other dose. The list is not random: actives were taken first. Their share in the collection is about 3.4%.

SMILES	MITF TRPM1 HTS	miR122 inh	esBAF inh	Wnt bcat act	HIV Env fusion
C[C@@H](NC(=O)C[C@H]1CC[C@H](NC(=O)c2cccnc2)[C@H](CO)O1)c1ccccc1	/	0[16.7 µM]	3	/	-5[16.7 µM]
Cc1cccc(Nc2nc(-c3c(C)nc4ccccn34)cs2)c1	-29	-2	-26	-7	92*
Cc1nc2nc(-c3cccs3)cn2nc1C	/	/	/	47*	-108
O=C(NNC(=S)Nc1ccccc1)c1ccc(O)cc1	?	-1	78*	57*	-23
CC(=NNC(=S)N1CCCC1)c1ccccn1	/	53	-14	9	33
COc1ccc(S(=O)(=O)Nc2cccc3c2O[C@@H](CN(C)S(=O)(=O)c2cn(C)cn2)[C@H](C)CN([C@@H](C)CO)C3=O)cc1	/	1[16.7 µM]	1	/	/
CC1CCN(C(=O)c2ncn3c2C(=O)N[C@H](C)C3)CC1	/	/	/	4	72*
COc1ccc(-c2c3c(nc4sc(C(=O)Nc5ccccc5)c(N)c24)CCC3)cc1	14	-2	53*	36*	-46
CCC(=O)Nc1cc(C(=O)OCC(=O)c2ccc(Cl)cc2Cl)ccc1C	0	32	3	/	-13
CCCNC(=O)Nc1ccc2c(c1)C(=O)N(C)[C@@H]1CC[C@H](CC(=O)OC)O[C@@H]1CO2	/	40[16.7 µM]	6	/	/
CCS(=O)(=O)Nc1ccc2c(c1)C(=O)N(C)C[C@@H](OC)[C@@H](C)CN(C)[C@@H](C)CO2	/	7[16.7 µM]	-5	/	3[16.7 µM]
Cc1ccc(S(=O)(=O)N(C)c2ccc(C(=O)N3CCN(Cc4ccc5c(c4)OCO5)CC3)cc2)cc1	-7	/	-11	/	83*
COc1ccc(NC(=O)n2ncc3c(C)cccc32)cc1	38	/	39	39*	-243
COC(=O)CSc1nnc(-c2ccc(OC)c(OC)c2)o1	9	8	/	2	1
CC1CN(C(=O)c2cc(S(=O)(=O)N(C)c3ccc(F)cc3)ccc2Cl)CC(C)O1 (stereo unspecified)	-1	-7	-9	-2	61*
COc1ccc(C2=Nn3c(nnc3-c3ccccc3OC)SC2)cc1OC1CCOC1 (stereo unspecified)	-60	131*	-6	-6	-242
COc1cccc(C#Cc2ccc3c(c2)[C@H]2[C@H](CCN2C(=O)c2ccc4c(c2)OCO4)[C@H](CO)N3)c1	/	/	/	/	-2[16.7 µM]
Cc1ccc(CSc2nc3ccncc3n2CC(=O)Nc2cc(C)cc(C)c2)cc1	35	-2	48*	0	-44
Cc1noc(C)c1NC(=O)Nc1ccc2c(c1)C(=O)N([C@@H](C)CO)C[C@@H](C)[C@@H](CN(C)CC1CC1)OCCCC[C@@H](C)O2	/	5[16.7 µM]	-2	/	10[16.7 µM]
Cc1ccc(NC(=O)C2C3CCCCC32)cc1[N+](=O)[O-] (stereo unspecified)	55	-10	42*	16	-3
C[C@H]1CN([C@@H](C)CO)C(=O)c2cc(C3=CCCCC3)cnc2O[C@H]1CN(C)C(=O)NC1CCCC1	/	/	3	/	0[16.7 µM]
O=C(CC(Nc1ccccc1)C(=O)O)c1ccccc1 (stereo unspecified)	101*	-4	/	/	/
CN(C)c1ccccc1-c1csc(N2CCC(C(N)=O)CC2)n1	97*	-5	70*	17	/
O=C(NOCc1ccccc1)c1ccc([N+](=O)[O-])cc1	31	-5	5	38*	-29
O=C(O)c1cc(N/N=C/C=C/c2ccccc2)ccc1Cl	?	-8	90*	14	-136
SMILES	MITF TRPM1 HTS	miR122 inh	esBAF inh	Wnt bcat act	HIV Env fusion
COc1ccc(C(=O)Nc2ccc3c(c2)C(=O)N(C)C[C@H](OC)[C@H](C)CN[C@@H](C)CO3)cc1	/	-7[16.7 µM]	0	/	2[16.7 µM]
NC(=O)c1oc2ccccc2c1NC(=O)c1nc2ccccc2s1	60	-7	63*	/	/
O=C(c1ccc(F)cc1)N1C[C@H]2[C@@H](c3ccccc31)[C@H](CO)N2C(=O)c1ccccc1	/	0[16.7 µM]	-2	/	/
O=C(N/N=C/c1cccc(F)c1)c1cc(-c2ccco2)nc2ccccc12	9	4	79*	20	-80
CCC(=O)NC[C@H]1[C@H](c2ccc(-c3cccc(F)c3)cc2)[C@@H](CO)N1C(=O)CC	/	6[16.7 µM]	-4	/	/
NC(=O)C1CCN(C(=O)c2cccc3ccccc23)CC1	-3	-2	-5	0	-1
CO[C@H]1CN(C)C(=O)c2ccc(NS(=O)(=O)c3cn(C)cn3)cc2OC[C@@H](C)N(CC2CC2)C[C@@H]1C	/	/	-6	/	/
CC1CCc2c(sc(NC(=O)/C=C/c3cccs3)c2C(=O)O)C1 (stereo unspecified)	7	2	53*	1	3
Cc1noc(C)c1-c1ccc(C(=O)NC2CCCCC2)c2occc12	/	-2	53*	24	-28
O=C(C[C@@H]1C[C@H]2c3cc(NC(=O)C4CCC4)ccc3O[C@H]2[C@H](CO)O1)NCC(F)(F)F	/	-1[16.7 µM]	-2	/	93*[16.7 µM]
CCOC(=O)c1ccc(N2Cc3ccccc3C2=N)cc1	46	0	17	0	-47
C=CCNc1oc(-c2ccc(OCC)cc2)nc1C#N	35	-2	34	5	/
COC(=O)COc1ccc2c(=O)c(-c3ccccc3)coc2c1	/	-2	2	1	-4
COc1ccc(CN(C)C[C@@H]2Oc3ccc(NC(=O)CCN4CCOCC4)cc3CC(=O)N([C@@H](C)CO)C[C@@H]2C)cc1	/	38[16.7 µM]	-12	/	/
COc1ccccc1C1CCN(c2ccc([N+](=O)[O-])c(OC)c2)CC1	34	-2	55*	2	-1
C[C@@H]1CN([C@H](C)CO)C(=O)c2cc(C#CCc3ccccc3)cnc2O[C@@H]1CN(C)C(=O)C1CC1	/	13[16.7 µM]	1	/	-2[16.7 µM]
C[C@@H]1CCCCO[C@@H](CN(C)S(=O)(=O)c2cn(C)cn2)[C@H](C)CN([C@H](C)CO)C(=O)c2cc(NC(=O)Nc3ccc4c(c3)OCO4)ccc2O1	/	2[16.7 µM]	60*	/	0[16.7 µM]
COC(=O)c1c(C)[nH]c(C(=O)OCC(=O)c2ccc(C)s2)c1C	89*	3	/	-1	-6
O=C(NCCc1ccccc1)N1c2ccccc2Sc2ccccc21	5	-8	/	-3	60*
Fc1ccc(-c2cn3cc(C(F)(F)F)cc(Cl)c3n2)cc1	39	8	46*	49*	i
COC(=O)c1cn(NC(=O)c2cc([N+](=O)[O-])ccc2F)c(=O)c2ccccc12	8	/	/	-16	57*
CO[C@@H]1CN(C)C(=O)c2cc(NC(=O)c3cnccn3)ccc2OC[C@H](C)N(C(C)=O)C[C@@H]1C	/	/	-1	/	/
CCCC(=O)Nc1ccc2c(c1)C(=O)N(C)C[C@@H](OC)[C@H](C)CN(Cc1ccncc1)[C@@H](C)CO2	/	5[16.7 µM]	-1	/	/
CC(=O)c1ccc(OCc2cc(C(=O)N3CCC[C@H]3CO)no2)cc1	1	1	-2	1	-8
CS(=O)(=O)N(Cc1cccc(CN(C(C(=O)O)c2ccccc2)S(C)(=O)=O)c1)C(C(=O)O)c1ccccc1 (stereo unspecified)	12	-1	-5	-3	21
N#CCCCSc1nnc(CSc2nc3ccccc3s2)n1-c1ccccc1	-9	-5	-14	/	/
CCOC(=O)c1sc(=NC(=O)c2ccc(C)cc2)n(C)c1C	32	/	/	31*	-52
